Assay results as given in PubChem BioAssay AID1159580 (chemical genetic matrix, 2015).
Several values for one entry are separate records, joined by “and”; a condition that tells them apart may be missing. Equal entries are not always repeated. Out of some 5,500 compounds screened, about 2,000 (36%) were called active. Another 18% or so got no clear call; they are omitted. Cut-off read from the data, not from the text of the source: active = normalized growth mostly below about 0.91 (no sharp cut-off); inconclusive = no clear call, values can overlap the other calls; inactive = mostly above about 0.92. Some of the results follow.

Experiment: chemical genetic growth profiling, strain panel (AID 1159580);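 note: tested at 20 µM; growth read once vehicle control cultures reached saturation at 30 °C; 1 = growth at the plate median or of vehicle wells; lower values mean less growth of the strain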
Conditions: S. cerevisiae deletion strains, growth OD

Measured: normalized growth

O=C(Nc1ccccc1)Nc1ccccc1
inactive: locus YAL021C, strain ccr4, stronger effect = lower value 0.977 | locus YAL026C, strain drs2, stronger effect = lower value 0.951 | locus YAL030W, strain snc1, stronger effect = lower value 0.992 | locus YBL061C, strain skt5, stronger effect = lower value 0.967 | locus YBR009C, strain hhf1, stronger effect = lower value 0.957 | locus YBR021W, strain FUR4, stronger effect = lower value 0.935 | locus YBR023C, strain chs3, stronger effect = lower value 0.954 | locus YBR171W, strain sec66, stronger effect = lower value 0.954 | locus YBR229C, strain ROT2, stronger effect = lower value 1 | locus YBR231C, strain swc5, stronger effect = lower value 0.942 | locus YBR279W, strain paf1, stronger effect = lower value 0.973 | locus YCL011C, strain gbp2, stronger effect = lower value 0.93 | locus YCL016C, strain dcc1, stronger effect = lower value 0.943 | locus YCL029C, strain bik1, stronger effect = lower value 1.02 | locus YCL069W, strain vba3, stronger effect = lower value 0.983 | locus YCR088W, strain abp1, stronger effect = lower value 0.971 | locus YDL005C, strain med2, stronger effect = lower value 0.956 | locus YDL035C, strain GPR1, stronger effect = lower value 1.1 | locus YDL040C, strain nat1, stronger effect = lower value 0.978 | locus YDL101C, strain DUN1, stronger effect = lower value 0.998 | locus YDL185W, strain tfp1, stronger effect = lower value 0.99 | locus YDL192W, strain arf1, stronger effect = lower value 0.978 | locus YDR001C, strain nth1, stronger effect = lower value 0.968 | locus YDR069C, strain doa4, stronger effect = lower value 0.964 | locus YDR101C, strain arx1, stronger effect = lower value 0.983 | locus YDR137W, strain rgp1, stronger effect = lower value 0.955 | locus YDR150W, strain NUM1, stronger effect = lower value 1.03 | locus YDR159W, strain sac3, stronger effect = lower value 1.04 | locus YDR162C, strain NBP2, stronger effect = lower value 1.1 | locus YDR195W, strain ref2 0.991 | locus YDR297W, strain sur2, stronger effect = lower value 0.969 | locus YDR318W, strain mcm21, stronger effect = lower value 0.989 | locus YDR334W, strain swr1, stronger effect = lower value 0.959 | locus YDR335W, strain msn5, stronger effect = lower value 0.952 | locus YDR388W, stronger effect = lower value 0.991 | locus YDR392W, strain spt3, stronger effect = lower value 0.932 | locus YDR502C, strain sam2, stronger effect = lower value 0.977 | locus YEL003W, strain gim4, stronger effect = lower value 0.977 | locus YEL037C, strain rad23, stronger effect = lower value 0.97 | locus YEL061C, strain CIN8 (second series), stronger effect = lower value 0.97 | locus YER015W, strain faa2, stronger effect = lower value 0.957 | locus YER016W, strain bim1, stronger effect = lower value 0.962 | locus YER110C, stronger effect = lower value 0.967 | locus YER111C, strain swi4, stronger effect = lower value 0.974 | locus YER155C, strain BEM2 (second series), stronger effect = lower value 0.978 | locus YER155C, strain BEM2, stronger effect = lower value 1.01 | locus YER167W, strain BCK2, stronger effect = lower value 1 | locus YFR010W, strain ubp6, stronger effect = lower value 0.987 | locus YGL078C, strain dbp3, stronger effect = lower value 0.98 | locus YGL086W, strain mad1, stronger effect = lower value 0.977 | locus YGL167C, strain pmr1, stronger effect = lower value 0.972 | locus YGL173C, strain kem1, stronger effect = lower value 0.97 | locus YGL227W, strain vid30, stronger effect = lower value 0.967 | locus YGL240W, strain doc1, stronger effect = lower value 0.915 | locus YGL248W, strain PDE1, stronger effect = lower value 1.08 | locus YGL253W, strain hxk2, stronger effect = lower value 0.924 | locus YGR078C, strain PAC10, stronger effect = lower value 1.07 | locus YGR135W, strain pre9, stronger effect = lower value 0.985 | locus YGR252W, strain gcn5, stronger effect = lower value 0.91 | locus YHR013C, strain ard1, stronger effect = lower value 0.945 | locus YHR027C, strain rpn1, stronger effect = lower value 0.967 | locus YHR030C, strain SLT2, stronger effect = lower value 1.01 and 1.02 | locus YHR079C, strain IRE1 (second series), stronger effect = lower value 0.995 | locus YHR079C, strain IRE1, stronger effect = lower value 1 | locus YHR094C, strain hxt1, stronger effect = lower value 0.975 | locus YHR129C, strain ARP1, stronger effect = lower value 0.997 | locus YHR142W, strain chs7, stronger effect = lower value 0.887 | locus YHR200W, strain rpn10, stronger effect = lower value 0.997 | locus YIL066C, strain RNR3, stronger effect = lower value 0.996 | locus YIL125W, strain kgd1, stronger effect = lower value 0.977 | locus YIR030C, strain dcg1, stronger effect = lower value 0.975 | locus YJL092W, strain hpr5, stronger effect = lower value 0.969 | locus YJL095W, strain BCK1 (second series), stronger effect = lower value 0.991 | locus YJL095W, strain BCK1, stronger effect = lower value 1.09 and 1 | locus YJL115W, strain asf1, stronger effect = lower value 0.932 | locus YJL129C, strain trk1, stronger effect = lower value 0.998 | locus YJL134W, strain LCB3, stronger effect = lower value 1 | locus YJL154C, strain vps35, stronger effect = lower value 0.965 | locus YJL164C, strain tpk1, stronger effect = lower value 0.961 | locus YJL166W, strain qcr8, stronger effect = lower value 0.952 | locus YJL168C, strain set2, stronger effect = lower value 0.98 | locus YJL187C, strain SWE1 (second series), stronger effect = lower value 0.99 | locus YJR066W, strain TOR1, stronger effect = lower value 0.95
active: locus YDL074C, strain BRE1, stronger effect = lower value 1.28 [resistant] | locus YIL073C, strain SPO22, stronger effect = lower value 1.38 [resistant]
